Among the data in PubChem BioAssay are inhibition values, retold here.

Each structure is given as a SMILES string. Unmarked numbers belong to inactive results. How the calls were made is not given here.

The target in the test is Pantothenate synthetase (Mycobacterium tuberculosis (strain ATCC 25618 / H37Rv)) (UniProt P9WIL5). As to the kind of experiment: Recombinant Mtb pantothenate synthetase (PanC) inhibitors, coupled enzyme, confirmatory (AID 375).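 Further: 0% = full reaction with vehicle and 100% = no enzyme background.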 Conditions: coupled enzyme assay; at 10 µM, active compounds read high.
Pantothenate synthetase (Mycobacterium tuberculosis (strain ATCC 25618 / H37Rv)), sequence (P9WIL5 whole entry, looked up): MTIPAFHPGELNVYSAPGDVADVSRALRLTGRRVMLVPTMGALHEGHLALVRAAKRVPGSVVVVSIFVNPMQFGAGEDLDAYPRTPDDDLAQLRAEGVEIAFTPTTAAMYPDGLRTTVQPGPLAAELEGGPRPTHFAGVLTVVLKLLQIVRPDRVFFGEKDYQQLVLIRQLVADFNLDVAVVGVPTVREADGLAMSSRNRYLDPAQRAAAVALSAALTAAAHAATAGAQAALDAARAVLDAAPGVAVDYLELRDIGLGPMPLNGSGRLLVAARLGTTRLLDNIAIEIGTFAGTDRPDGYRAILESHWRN
As to `Cn1c(CSc2nc3ccccc3s2)nnc1SCC(=O)NCCN1CCOCC1`, the inhibition was 0%.

On to `CCN1CCN(Cc2nc3c(c(=O)n(C)c(=O)n3C)n2CC(=O)c2ccccc2)CC1`, for which the inhibition is 2%.

For the molecule `O=C(CN1CCC(NC(=O)c2ccc(F)cc2)CC1)NCc1ccccc1F`, the inhibition is 5%.

`CC1=C(C(=O)NCc2ccccn2)C2(CCC(C)CC2)OC1=O` (configuration not stated): the inhibition is 0%.

Regarding `O=C(OCC(=O)c1ccccc1Br)c1ccccn1`, the inhibition was 3%.

Turning to `O=C(c1ncn[nH]1)N1CCN(c2nc(-c3ccccc3)cs2)CC1`, the inhibition is 5%.

In the case of `CCN(CCCNC(=O)c1cn(CC)c2ccc(S(=O)(=O)N(C)C)cc2c1=O)c1cccc(C)c1`, the inhibition is 7%.

Turning to `CCC(=O)n1nc(-c2ccco2)nc1N`, the inhibition is 0%.

Regarding `CCC(c1nnc(SCC(=O)NCC2CCCO2)n1Cc1ccccc1)N(C)C` (configuration not stated), the inhibition was 0%.

On to `O=C(c1ccc(COc2c(F)c(F)c(F)c(F)c2F)o1)N1CCOCC1`, for which the inhibition is 4%.

On to `Cc1ccc(-c2noc(C3CCCN(C(=O)c4ccccc4)C3)n2)o1` (configuration not stated), for which the inhibition is 0%.

For `O=C(CSc1ncccn1)NCc1ccccc1`, the inhibition is 0%.

For `Cc1cc(Cl)c(S(=O)(=O)N2CCN(c3ccc(F)cc3)CC2)cc1OCC(N)=O`, the inhibition is 0%.

For `Cc1cnc(SCCc2ccncc2)nc1C`, the inhibition is 2%.

With `COc1ccc(C2C(=O)N(C3CCCCC3)CC(=O)N2Cc2ccco2)cc1` (configuration not stated), the inhibition is 6%.

Consider `COc1cccc(NC(=O)c2ccccc2NS(C)(=O)=O)c1`, for which the inhibition is 0%.

Turning to `C=CCOC(=O)CCC(=O)Nc1cc(OC)nc(OC)n1`, the inhibition is 0%.
